Sampled rows, rich in hits. Any-hit rate of the full collection: about 2.6%.
ATXN2 expr inh = inhibitors of ATXN2 expression; HEK-293 ATXN2-luciferase reporter, luminescence, 24 h; Potency, µM (doses to about 57 µM), for the others: at the top dose activity change, negative = inhibition, actives largely listed as inhibitors; actives 0.72% (n = 360,000); further: potency means the concentration at half of the fitted maximal effect; on the % scale 0 is the no-effect control and ±100 the full control effect; nearly all actives have a fitted effect of over 55% in size
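ATXN2-luciferase reporter cells (luciferase flanked by upstream and downstream ATXN2 gene portions) were treated 24 h at 37 °C with compounds at up to 57 uM. SteadyGlo luminescence gave expression; GF-AFC fluorescence gave viability.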
HepG2 viability = HepG2 cytotoxicity, counter-screen for TGF-b inhibitors | HepG2 CAGA-GFP viability, ATP luminescence, 18 h | Potency, µM (top dose mostly 46.1 µM), inactives show at the highest dose activity change, negative = cytotoxicity, most hits filed as cytotoxic | actives 0.76% (n = 410,000) | AID 588856; further: potency means the concentration at half of the fitted maximal effect
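CellTiter-Glo luminescence gave cytotoxicity after 18 hours at 37 degrees C. The cells were HepG2 CAGA-GFP in 1% FBS DMEM, stimulated with 500 pg/mL TGF-beta after compound addition. %Activity was normalised to no-cell wells (complete cell-killing) and DMSO (no toxicity), and curves were fitted and classified.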
Giardia kill = Giardia lamblia killing. Giardia lamblia trophozoite viability. activity change, % at 7.66 µM, hits read low. actives 0.15% (n = 340,000); in the data active means activity change below about -80%; inconclusive means between about -30% and that limit;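 further: parasites exposed to compound for two days anaerobically before the ATP read; on the % scale 0 is the no-effect control and ±100 the full control effect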
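Giardia trophozoites, 100 cells per well, were exposed to compounds for 48 hrs at 37 deg C under anaerobic conditions; viability was then read as ATP content by bioluminescence after 15-30 min at room temperature.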
ATXN viability = cell viability loss in ATXN counter-screen; S2 cells (HEK-293 line with an ATXN2-luciferase reporter) viability, CellTiter-Fluor protease fluorescence, 24 h; Potency, µM (top dose mostly 56.7 µM), actives largely listed as cytotoxic; actives 0.49% (n = 400,000); further: potency means the concentration at half of the fitted maximal effect; nearly all actives have a fitted effect of over 40% in size
TGFb inhibitor = blocks TGF-b signaling | AID 588855 | Potency, µM (titrated, usually from 46.1 µM), for inactives: at the highest dose activity, negative = inhibition, hits mostly inhibitors | HepG2 CAGA-GFP TGF-b/SMAD3 reporter, GFP fluorescence, 18 h; TGF-beta stimulated, 500 pg/mL final | actives 1.2% (n = 410,000); further: potency means the concentration at half of the fitted maximal effect; on the % scale 0 is the no-effect control and ±100 the full control effect; nearly all actives have a fitted effect of over 65% in size
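Using HEPG2 CAGA-GFP reporter cells at 1000 cells/well, we pinned test compounds, stimulated with recombinant TGF-beta (500 pg/mL final) and measured total well GFP after 18 h.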
uPA generation = cell surface uPA generation inhibition; cell surface uPA generation assay, qHTS; Potency, µM (top dose mostly 38.3 µM), without a hit: at the highest dose activity change, negative = inhibition, actives largely listed as inhibitors; actives 0.31% (n = 330,000); AID 540303; active means well fitted inhibition curve with a large enough effect; inconclusive means small, poorly fitted or top-dose-only effect; inactive means no such curve, though single readings can be large or run the other way; tested in mouse RAW 264.7 cells; further: potency means the concentration at half of the fitted maximal effect; on the % scale 0 is the no-effect control and ±100 the full control effect; nearly all actives have a fitted effect of over 55% in size
Active calls of the source: *; i = inactive; ? = inconclusive; . = no result shown. Unless noted, the call rests on the fitted dose curve; in most records, active means well fitted curve in the direction sought with a large enough effect; inconclusive means small, poorly fitted or top-dose-only effect, or another doubt; inactive means no such curve, though single readings can be large; an effect the other way counts as inactive or inconclusive.

SMILES | ATXN2 expr inh | HepG2 viability | Giardia kill | ATXN viability | TGFb inhibitor | uPA generation
COc1cc(CN2CCOc3ccc(CN4CCC(O)(c5cccnc5)CC4)cc3C2)ccc1F | . | . | . | i | . | .
Cc1nc(-[n+]2nc(-c3ccncc3)nn2-c2ccccc2)sc1C | ? | -68% | . | 14µM* | -14% | .
CCSc1nnc(NC(=O)NC(CC)(C(F)(F)F)C(F)(F)F)s1 | ? | -86% | -1 | ? | 13µM* | 5%
Cc1cccc(CNC(=O)c2cnn(-c3ncc(C)c(-c4cccs4)n3)c2C2CC2)n1 | . | . | . | i | . | .
CC(C)(C)C(=O)NC(=S)NNC(=O)c1ccc(-c2ccccc2)cc1 | . | -51% | -5 | ? | 10µM* | ?
COC(=O)c1ccc2nc(-c3ccc4c(c3)OCO4)cn2c1 | ? | 8% | ? | i | ? | -10%
CCN1CCCC1CNC(=O)c1cnn(-c2nccc(-c3cccs3)n2)c1C1CC1 (stereo not given) | . | . | . | i | . | .
COc1cc(C(O)c2nc(-c3cccc(C(F)(F)F)c3)cs2)ccc1F (stereo not given) | -27% | 11µM* | . | i | 13µM* | .
CC(=O)OCCCNc1cc(Sc2ccc(C)cc2)c2nonc2c1[N+](=O)[O-] | -62% | -27% | -5 | ? | -5% | -15%
COc1ccc(C2=Nn3c(nnc3-c3ccccc3OC)SC2)cc1OC1CCOC1 (stereo not given) | -14% | -18% | -8 | ? | 2.8µM* | ?
Cc1nc2ccccc2nc1OCc1cccc(Cl)c1 | -5% | -43% | 4 | i | 11µM* | -4%
N#Cc1ccc(Oc2ccc3c(c2)COB3O)cc1 | -23% | . | . | . | . | .
Cc1cc(CC(C)CC(C)(C)C)n(O)c(=O)c1 (stereo not given) | . | -12% | . | . | 5.6µM* | .
COc1ncnc2c1ncn2CCCNCC(c1ccccc1)c1ccccc1 | -16% | -20% | . | i | 1% | .
C[C@]12C=CC(=O)N[C@@H]1CC[C@H]1[C@H]3CC[C@@H](C(=O)Nc4cc(C(F)(F)F)ccc4C(F)(F)F)[C@@]3(C)CC[C@@H]12 | -27% | . | . | . | . | .
Cc1cc(C)nc(Nc2nc(C(N)Cc3ccc(Cl)cc3)cs2)n1 (stereo not given) | ? | -95% | . | ? | 16µM* | .
CCc1nc2cc(C(=O)N3CCC[C@H]3CO)cc(NC(=O)c3ccccc3OC)c2n1C | . | . | . | i | . | .
CCCCC(=O)/C=C/n1c(=S)oc2ccccc21 | ? | -58% | -16 | ? | 5µM* | -6%
CC(C)(C)OC(=O)NCCCCCNC(=O)c1nc[nH]c1C(=O)NCc1ccc(CNC(=O)OC(C)(C)C)cc1 | 20µM* | -15% | -18 | 16µM* | ? | ?
Oc1cc2cc(-c3csc(-c4ccc(F)cc4)n3)cc3c2n1CCC3 | . | -41% | . | . | 4% | .
O=S(=O)(NCc1ccc(F)cc1)c1ccc2[nH]c3c(c2c1)CCCCC3 | -17% | -62% | . | i | ? | .
Cc1c(Cn2cnc3c(cnn3C(C)(C)C)c2=O)cccc1C(F)(F)F | . | -7% | . | . | -27% | .
COc1cccc(CN2CCC(C(=O)Nc3ccc(Oc4cccnc4)cc3)CC2)c1 | -11% | -13% | -5 | i | ? | -8%
CCOC(=O)C1=C(Cn2cnc3ccccc32)NC(=O)NC1c1cc(C)ccc1C (stereo not given) | ? | -27% | -3 | 32µM* | ? | -6%
Cc1cc(NC(c2ccc(Cl)cc2)c2ccc3cccnc3c2O)no1 (stereo not given) | 3.2µM* | -10% | -9 | ? | ? | -6%
COc1ccc(CCN(C(=S)Nc2ccccc2)C2CC(=O)N(c3ccccc3)C2=O)cc1 (stereo not given) | -9% | -38% | 0 | i | -10% | 7%
CCCCC(C)Sc1nc2c([nH]1)c(=S)n(C)c(=O)n2C (stereo not given) | -28% | 3% | 8 | ? | ? | 10%
